Only some compounds are listed: those with a hit (about 2.3% of all), similar ones and a draw of the others.
Pf Dd2 growth – inhibitors of Plasmodium falciparum Dd2 growth; AID 1159554; 94,000 tested, 2.3% active; activity change, % at 10 µM; P. falciparum Dd2 growth, SYBR Green, 72 h; hits give low values; in the data active means activity change below about -80%
C diff HTS – C. difficile growth inhibition; Clostridium difficile clinical isolate growth, OD600, 24 h; hits give low values; growth activity, negative = inhibition, % at 16 µg/mL (by protocol); AID 1259249; 86,000 tested, 0.25% active;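 active means mean growth activity at or below -80% and every replicate also at or below -80%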;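 further: 0% = DMSO wells and -100% = levofloxacin 16 µg/mL wells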
* hit, by the source's call; · = not tested or not shown.

SMILES	Pf Dd2 growth	C diff HTS
N#C[C@H]1[C@H](c2ccc(C#CC3CCCCC3)cc2)[C@@H](CO)N1C(=O)Nc1ccc(F)cc1	-86.1*	-5.6
CO[C@H]1CN(C)C(=O)c2cc(NC(=O)Nc3ccc(Cl)c(Cl)c3)ccc2OC[C@@H](C)NC[C@H]1C	-5.7	-97.4*
Cc1noc(C)c1S(=O)(=O)Nc1ccc2c(c1)C(=O)N([C@H](C)CO)C[C@@H](C)[C@@H](CN(C)C(=O)Nc1ccc(F)cc1)OCCCC[C@@H](C)O2	-84.8*	5.1
N#C[C@@H]1[C@H](c2ccccc2/C=C/c2ccccc2)[C@H](CO)N1S(=O)(=O)c1cccc(F)c1	-27.4	-6.1
CCC(=O)N1C[C@@H](C)[C@H](OC)CN(C)C(=O)c2cc(NC(=O)CC(F)(F)F)ccc2OC[C@@H]1C	-1.1	-18.9
C[C@@H]1CN([C@H](C)CO)C(=O)c2cc(NS(C)(=O)=O)ccc2O[C@@H](C)CCCCO[C@H]1CN(C)Cc1ccccc1	20.5	0.1
CCC(=O)Nc1ccc2c(c1)OC[C@@H](C)N(C(=O)NC1CCCCC1)C[C@@H](C)[C@H](OC)CN(C)C2=O	22.6	·
COCC(=O)N1CCC2(CC1)CN(Cc1ccc3c(c1)OCO3)[C@H](CO)c1c2c2ccc(OC)cc2n1C	-59.7	44.2
COc1ccc(NC(=O)Nc2ccc3c(c2)C(=O)N([C@H](C)CO)C[C@H](C)[C@H](CN(C)S(=O)(=O)c2ccc(Cl)cc2)OCCCC[C@@H](C)O3)cc1	-82.2*	9.7
C[C@H](CO)N1C[C@H](C)[C@H](CN(C)C(=O)C2CC2)Oc2cc(C#CC3CCCC3)ccc2S1(=O)=O	-50.3	·
CCCC#Cc1ccc([C@H]2[C@@H](CO)N(C(=O)C3CCCCC3)[C@H]2C#N)cc1	-85.6*	-5.0
C[C@@H]1CCCCO[C@H](CN(C)CC2CC2)[C@H](C)CN([C@@H](C)CO)C(=O)c2cc(NC(=O)c3ccccc3)ccc2O1	-84.4*	-9.5
O=C(C[C@H]1CC[C@H]2[C@@H](COC[C@H](O)CN2Cc2cccc(Cl)c2)O1)N1CCCCC1	4.1	16.4
C[C@H]1CN([C@@H](C)CO)C(=O)Cc2cc(NS(=O)(=O)c3ccccc3)ccc2O[C@H]1CN(C)Cc1ccc(C(=O)O)cc1	19.0	2.4
CO[C@@H]1CN(C)C(=O)c2ccc(NC(C)=O)cc2OC[C@@H](C)N(C(=O)CN(C)C)C[C@H]1C	-12.5	2.7
COc1ccc2c3c([nH]c2c1)[C@H](CO)N(C(=O)c1ccccn1)CC31CN(C(=O)C2CCCCC2)C1	-20.3	-8.4
COc1ccc(NC(=O)Nc2ccc3c(c2)C(=O)N([C@H](C)CO)C[C@H](C)[C@H](CN(C)Cc2ccc(C(=O)Nc4ccccc4N)cc2)OCCCC[C@@H](C)O3)cc1	-87.1*	4.1
C[C@@H]1CN([C@H](C)CO)S(=O)(=O)c2ccc(C3=CCCCC3)cc2O[C@H]1CN(C)C(=O)c1ccccc1	-45.1	0.1
CCCC(=O)Nc1ccc2c(c1)OC[C@@H](C)N(Cc1ccc(F)cc1)C[C@@H](C)[C@H](OC)CN(C)C2=O	-86.5*	3.1
COc1ccc(CN2CC3(C2)CN(Cc2ccc4c(c2)OCO4)[C@H](CO)c2[nH]c4cc(OC)ccc4c23)cc1	-86.9*	-0.1
COCC(=O)Nc1ccc2c(c1)OC[C@H](C)N(C(=O)CC1CC1)C[C@@H](C)[C@H](OC)CN(C)C2=O	26.2	6.6
COc1ccc(CN(C)C[C@@H]2OCCCC[C@@H](C)Oc3ccc(NC(=O)CCC(F)(F)F)cc3C(=O)N([C@@H](C)CO)C[C@H]2C)cc1	-44.0	0.1
CCCNC(=O)N1[C@H](C#N)[C@H](c2ccc(C#Cc3ccc(F)cc3)cc2)[C@H]1CO	-86.4*	-2.8
O=S(=O)(c1ccccc1F)N1C[C@@H]2N[C@H](C1)C2c1ccc(/C=C/c2ccccc2)cc1 (some centres not stated)	-78.2	9.7
C[C@@H]1CN([C@@H](C)CO)C(=O)c2cc(NS(=O)(=O)c3ccc(F)cc3)ccc2O[C@@H](C)CCCCO[C@H]1CN(C)C(=O)Nc1cccc2ccccc12	-85.8*	-7.8
COc1ccc(CN(C)C[C@@H]2Oc3ccc(NC(=O)Cn4cnnn4)cc3CC(=O)N([C@@H](C)CO)C[C@@H]2C)cc1	16.4	1.4
CO[C@H]1CN(C)C(=O)c2cc(NC(=O)Nc3ccc(Cl)cc3)ccc2OC[C@@H](C)NC[C@@H]1C	-37.7	-0.2

Bioassay records from PubChem BioAssay.
